Here are results for 22 compounds from PubChem BioAssay (EPA / NIEHS).

Read-out in experiment [1]: Interferon-gamma inducible Protein 10 (IP10), CXCL10 (gene 3627)
Kind of experiment: BSK_hDFCGF_IP10: BioMAP Diversity Plus: hDFCGF Assay for Interferon-gamma inducible Protein 10 (IP10) Biomarker Activity (AID 2283053). As to conditions: primary human foreskin fibroblasts; actives raise or lower the signal. The procedure, abridged: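 Human foreskin fibroblast primary cells (hDFCGF system) were dosed with chemical and assayed at 24 h; IP-10 measured by ELISA. Activity fitted bidirectionally relative to DMSO negative control as baseline.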

Read-out in experiment [2]: Urokinase-type plasminogen activator receptor (uPAR), PLAUR (gene 5329)
The experiment in a line: BSK_CASM3C_uPAR: BioMAP Diversity Plus: CASM3C Assay for Urokinase-type plasminogen activator receptor (uPAR) Biomarker Activity (AID 2283054).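 Note: cell-surface uPAR protein level quantified by ELISA.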 The note with it: primary human coronary artery smooth muscle cells; actives raise or lower the signal.

Read-out in experiment [3]: Vascular cell adhesion molecule 1 (VCAM1), VCAM1 (gene 7412)
The experiment in a line: BSK_CASM3C_VCAM1: BioMAP Diversity Plus: CASM3C Assay for Vascular cell adhesion molecule 1 (VCAM1) Biomarker Activity (AID 2283055).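 Note: VCAM-1 protein level quantified by ELISA on the cells.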 As to conditions: primary human coronary artery smooth muscle cells; actives raise or lower the signal.

Read-out in experiment [4]: Collagen III, COL3A1 (gene 1281)
Kind of experiment: BSK_hDFCGF_CollagenIII: BioMAP Diversity Plus: hDFCGF Assay for Collagen III Biomarker Activity (AID 2283056). The note with it: primary human foreskin fibroblasts; actives raise or lower the signal. Put shortly:
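hDFCGF primary human dermal fibroblasts; 24 h chemical exposure; collagen III by ELISA; bidirectional curve fit vs DMSO baseline (gain or loss of signal).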

Read-out in experiment [5]: Epidermal growth factor receptor (EGFR), EGFR (gene 1956)
Kind of experiment: BSK_hDFCGF_EGFR: BioMAP Diversity Plus: hDFCGF Assay for Epidermal growth factor receptor (EGFR) Biomarker Activity (AID 2283057). The note with it: primary human foreskin fibroblasts; actives raise or lower the signal. Put shortly:
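Primary human foreskin fibroblasts were exposed to compound for 24 h, after which cell-surface EGFR was quantified by ELISA. Activity was fitted bidirectionally against the DMSO negative control as baseline.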

Read-out in experiment [6]: Interleukin-8 (IL8), CXCL8 (gene 3576)
Kind of experiment: BSK_hDFCGF_IL8: BioMAP Diversity Plus: hDFCGF Assay for Interleukin-8 (IL8) Biomarker Activity (AID 2283058). As to conditions: primary human foreskin fibroblasts; actives raise or lower the signal. The procedure, abridged: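 ELISA read-out of IL-8 from primary human foreskin fibroblast cultures taken 24 h after dosing; values are bidirectional fits relative to DMSO vehicle.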

Experiment [7] can be described thus: BSK_hDFCGF_Proliferation: Cell Proliferation Assessment in the BioMAP Diversity Plus: hDFCGF Assay (AID 2283059).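 Note: curves fitted for both rise and fall of signal versus DMSO baseline.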 As to conditions: primary human foreskin fibroblasts. The procedure, abridged: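 Primary human foreskin fibroblasts, sub-confluent; […]; 10% TCA fix, 0.1% SRB stain, A560 total protein. Gain/loss fitted bidirectionally vs DMSO control.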

Read-out in experiment [8]: Macrophage colony-stimulating factor (MCSF), CSF1 (gene 1435)
Kind of experiment: BSK_hDFCGF_MCSF: BioMAP Diversity Plus: hDFCGF Assay for Macrophage colony-stimulating factor (MCSF) Biomarker Activity (AID 2283060). The note with it: primary human foreskin fibroblasts; actives raise or lower the signal. Put shortly:
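ELISA read-out of M-CSF in human dermal foreskin fibroblast cultures, 24 h after chemical dosing; gain or loss of signal fitted bidirectionally relative to DMSO baseline.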

Experiment [9] is described as follows: BSK_hDFCGF_SRB: Viability Assessment in the BioMAP Diversity Plus: hDFCGF Assay (AID 2283061).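 Note: cells exposed to compound for 24 h before the read.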 As to conditions: primary human foreskin fibroblasts. The procedure, abridged: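 Primary human foreskin fibroblasts; 24 h post-dose; fixed 10% TCA, stained 0.1% SRB, A560 read; total protein as overt cytotoxicity measure; curves fit bidirectionally vs DMSO control.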

Read-out in experiment [10]: TIMP metallopeptidase inhibitor 1 (TIMP1), TIMP1 (gene 7076)
The experiment in a line: BSK_hDFCGF_TIMP1: BioMAP Diversity Plus: hDFCGF Assay for TIMP metallopeptidase inhibitor 1 (TIMP1) Biomarker Activity (AID 2283062). As to conditions: primary human foreskin fibroblasts; actives raise or lower the signal. The procedure, abridged:
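ELISA readout of TIMP-1 from human dermal foreskin fibroblast cultures 24 h post-dosing. Curves were fitted in both directions against DMSO baseline, with SRB total-protein staining in parallel cultures as a cytotoxicity check.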

Active and inactive are the calls of the source. Rule for the calls: active = hit-call score of the fitted dose curve at least 0.9, where 1 is the maximum; inactive = score below 0.9.

As for `O=C1CCC(N2C(=O)c3ccccc3C2=O)C(=O)N1` (centres undefined), the outcome in experiment [1], in [2], in experiment [3], in [4], in experiment [5] and in experiment [6] was inactive. Further, the outcome in experiment [7], in experiment [8], in experiment [9] and in experiment [10] was inactive.

The AC50 is the midpoint of the concentration-response curve, whichever way the signal moves. In the case of `CCCCCCc1ccc(O)cc1O`, the AC50 in [1] is 29.8 µM (active); in experiment [4], 17.5 µM (active); in experiment [5], 20 µM (active); in [7], 19 µM (active); in experiment [8], 28.1 µM (active); in experiment [9], 31.2 µM (active). Also, the AC50 in experiment [10] is 33.2 µM (active). Further, the outcome in [2] and in experiment [3] was inactive.

On to `Cc1ccc(C)c(O)c1`, for which the outcome in experiment [1], in experiment [2], in experiment [3], in experiment [4], in experiment [6] and in experiment [7] was inactive. Moreover, the outcome in experiment [8], in [9] and in experiment [10] was inactive.

`O=P(OC(CCl)CCl)(OC(CCl)CCl)OC(CCl)CCl`: the outcome in experiment [1], in [2], in experiment [3], in experiment [5], in [6] and in [8] was inactive. Moreover, the outcome in [9] and in experiment [10] was inactive. The AC50 is 12 µM (active) in experiment [4] and 16.2 µM (active) in experiment [7].

In the case of `CCOc1cccc(-n2cc(C(=O)N3CCN(c4cc(C(=O)O)c5ccccc5c4)CC3)nc2-c2ccc(C)cc2)c1`, the AC50 in experiment [1] was 10.4 µM (active); in [2], 31.1 µM (active); in experiment [3], 19.2 µM (active); in experiment [4] it was 4.99 µM (active); in experiment [6], 14.2 µM (active); in [7] it was 10.2 µM (active). Also, the half-maximal activity concentration (AC50) in experiment [8] is 7.68 µM (active); in [9] it was 6.49 µM (active); in experiment [10] it was 13.3 µM (active).

`NC(=O)NO`: the outcome in [1], in experiment [2], in [3], in experiment [4], in experiment [5] and in experiment [6] was inactive. Besides, the result in [7], in [8], in experiment [9] and in experiment [10] was inactive.

As to `CC(C)CC(C)(O)C#CC(C)(O)CC(C)C` (centres undefined), the outcome in experiment [1], in experiment [2], in experiment [3], in experiment [4], in [5] and in experiment [6] was inactive. In addition, the outcome in experiment [7], in [8], in experiment [9] and in experiment [10] was inactive.

On to `CNCc1ccc(NC(=O)c2c[nH]c3c2C(=O)CCC3)cc1`, for which the outcome in experiment [1], in experiment [2], in experiment [3], in experiment [4], in experiment [5] and in experiment [6] was inactive. In addition, the result in experiment [7], in experiment [8], in experiment [9] and in experiment [10] was inactive.

For `O=C(O)CC(O)C(=O)O` (centres undefined), the outcome in [1], in [2], in experiment [3], in experiment [4], in experiment [5] and in [6] was inactive. Besides, the result in experiment [7], in [8], in experiment [9] and in [10] was inactive.

`O=C(OC[C@H]1O[C@@H](OC(=O)c2cc(O)c(O)c(OC(=O)c3cc(O)c(O)c(O)c3)c2)[C@H](OC(=O)c2cc(O)c(O)c(OC(=O)c3cc(O)c(O)c(O)c3)c2)[C@@H](OC(=O)c2cc(O)c(O)c(OC(=O)c3cc(O)c(O)c(O)c3)c2)[C@@H]1OC(=O)c1cc(O)c(O)c(OC(=O)c2cc(O)c(O)c(O)c2)c1)c1cc(O)c(O)c(OC(=O)c2cc(O)c(O)c(O)c2)c1`: the results for the AC50 in [1], in experiment [7] and in [8] were 0.986 µM (active), 3.77 µM (active) and 1.21 µM (active), respectively. Further, the outcome in experiment [2], in experiment [3], in [5], in experiment [6], in [9] and in [10] was inactive.

For the compound `Clc1nc(Cl)c(Cl)c(Cl)c1Cl`, the result in experiment [1], in experiment [2], in experiment [3], in [4], in experiment [6] and in [7] was inactive. Moreover, the outcome in experiment [8], in experiment [9] and in experiment [10] was inactive.

Regarding `CNS(=O)(=O)c1cc(C(=O)N2CCC(CCN3C4CCC3CC(n3c(C)nc5ccccc53)C4)(c3cccc(F)c3)CC2)c(Cl)cc1F` (centres undefined), the result in experiment [1], in experiment [2], in experiment [6], in experiment [8] and in experiment [10] was inactive. Moreover, the AC50 was 6.7 µM (active) in experiment [3], 20 µM (active) in experiment [4], 11.5 µM (active) in [7] and 24.8 µM (active) in experiment [9].

Regarding `O=c1n(CC2CO2)c(=O)n(CC2CO2)c(=O)n1CC1CO1` (centres undefined), the outcome in experiment [1], in experiment [2], in experiment [6], in experiment [9] and in experiment [10] was inactive. In addition, the AC50 in experiment [3] is 18.6 µM (active); in [4], 6.71 µM (active); in experiment [7], 4.36 µM (active); in experiment [8], 20 µM (active).

For `Cc1c(-c2cccnc2)c2ccccc2n1CCCCC(=O)O`, the outcome in experiment [2], in [3], in [4], in [5], in experiment [6] and in [7] was inactive. In addition, the outcome in experiment [8], in experiment [9] and in experiment [10] was inactive.

`COC(=O)c1c(Cl)c(Cl)c(C(=O)OC)c(Cl)c1Cl`: the result in experiment [1], in experiment [2], in [3], in [4], in [6] and in experiment [7] was inactive. Also, the result in [8], in experiment [9] and in experiment [10] was inactive.

Take `CC1(C)C(=O)N(Br)C(=O)N1Br`: the result in experiment [2], in experiment [3], in [4], in experiment [5], in experiment [6] and in experiment [7] was inactive. Moreover, the outcome in experiment [8], in experiment [9] and in [10] was inactive.

In the case of `CC(=O)c1ccc2c(c1)[C@H](NC(=O)c1ccc(F)cc1)[C@@H](O)C(C)(C)O2`, the outcome in experiment [2], in [3], in experiment [4], in experiment [5], in experiment [6] and in [7] was inactive. For the same compound, the outcome in [8], in [9] and in experiment [10] was inactive.

For `CC(C)CCCCCCOC(=O)c1ccc(C(=O)OCCCCCCC(C)C)c(C(=O)OCCCCCCC(C)C)c1`, the outcome in experiment [1], in experiment [2], in experiment [3], in experiment [4], in experiment [6] and in [7] was inactive. Further, the result in [8], in [9] and in [10] was inactive.

Consider `Cc1ccc(N)cc1O`, for which the outcome in experiment [1], in [2], in experiment [3], in experiment [4], in experiment [6] and in experiment [8] was inactive. In addition, the result in experiment [9] and in experiment [10] was inactive. Moreover, the concentration at half-maximal activity (AC50) in experiment [7] is 23.9 µM (active).

Regarding `C1N2CN3CN1CN(C2)C3`, the outcome in experiment [1], in experiment [2], in experiment [3], in experiment [4], in experiment [6] and in experiment [7] was inactive. The result in experiment [8], in experiment [9] and in experiment [10] was inactive.

On to `O=C1OC(=O)C2C3C=CC(C3)C12` (centres undefined), for which the result in experiment [1], in experiment [2], in experiment [3], in experiment [4], in experiment [6] and in experiment [7] was inactive. In addition, the outcome in experiment [8], in experiment [9] and in experiment [10] was inactive.

On to `COc1ccc(-n2nc(C(F)F)cc2-c2ccc(S(C)=O)cc2)cc1` (centres undefined), for which the result in experiment [1], in [2], in [3], in experiment [4], in experiment [6] and in experiment [7] was inactive. For the same compound, the result in experiment [8], in experiment [9] and in experiment [10] was inactive.
